# Test results reported in PubChem BioAssay (EPA / NIEHS).
# Several values for one entry are separate records, joined by “and”; a condition that tells them apart may be missing. Equal entries are not always repeated. Activity calls are given as the source filed them. Rule for the calls, unless noted: active = hit-call score of the fitted dose curve at least 0.9, where 1 is the maximum; inactive = score below 0.9.
# Key:
# SERPINA7 (gene 6906) = experiment: CCTE_GLTED_hTBG: CCTE's human Thyroxine-binding Globulin (TBG) Inhibition Assay, Great Lakes Toxicology and Ecology Division (GLTED) Lab (AID 2284343; active = hit-call score of the fitted dose curve at least 0.9, where 1 is the maximum;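 note: active chemicals lower fluorescence versus DMSO baseline by displacing probe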)
# Summary of the method: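 Cell-free displacement of the fluorescent probe ANSA from human thyroxine-binding globulin after 2 h exposure. Read-out at ex 380/em 475 nm; DMSO baseline.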
# [1] = CCTE_Padilla_ZF_Score.General: CCTE's 144 Hour Post-fertilization zebrafish Assay Score for General Malformation, Padilla Lab (AID 2284411)
# Summary of the method: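 Malformation, death and hatching were scored at 6 dpf by two blinded observers under a stereo microscope. Embryos were dosed singly from 6-8 hpf in sealed plates of 10% Hanks' at 26C and rinsed on 5 dpf; DMSO baseline.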
# [2] = CCTE_Padilla_ZF_Score.Craniofacial: CCTE's 144 Hour Post-fertilization zebrafish Assay Score for Craniofacial Malformation, Padilla Lab (AID 2284405)
# Summary of the method: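 Craniofacial defects were scored at 6 dpf by two blinded observers using stereomicroscopy. Exposure of wild-type embryos began at 6–8 hpf in sealed wells of 10% Hanks' solution at 26C, with chemical removed by rinsing at 5 dpf.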
# [3] = CCTE_Padilla_ZF_Score.Edema: CCTE's 144 Hour Post-fertilization zebrafish Assay Score for Edema Malformation, Padilla Lab (AID 2284406)
# Summary of the method: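 Edema scored at 6 dpf by two blinded observers under a stereo microscope, in single outbred wild-type larvae exposed from 6-8 hpf in sealed wells (Hanks', 26C, 14:10 h light) and chemical-free after a 5 dpf rinse.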
# [4] = CCTE_Padilla_ZF_Score.Spine: CCTE's 144 Hour Post-fertilization zebrafish Assay Score for Spine Malformation, Padilla Lab (AID 2284407)
# Summary of the method: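 Spine malformation scored at 6 dpf by two independent blinded observers under stereomicroscope, after static sealed exposure from 6–8 hpf at 26C in Hanks' solution with rinse on 5 dpf. Positive-direction fit against DMSO control.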
# [5] = CCTE_Padilla_ZF_Score.Swim_bladder: CCTE's 144 Hour Post-fertilization zebrafish Assay Score for Swim Bladder Malformation, Padilla Lab (AID 2284408)
# Summary of the method: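 Swim bladder inflation scored at 6 dpf by two blinded observers under a stereo microscope. Exposure ran from 6–8 hpf in sealed wells of 10% Hanks' at 26C, with rinsing at 5 dpf; DMSO served as baseline.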
# [6] = CCTE_Padilla_ZF_Score.Position: CCTE's 144 Hour Post-fertilization zebrafish Assay Score for Position, Padilla Lab (AID 2284409)
# Summary of the method: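 Wild-type zebrafish embryos (with chorions) exposed singly from 6–8 hpf in sealed wells of Hanks' solution at 26C, rinsed at 5 dpf. At 6 dpf, blinded assessors scored abnormal water-column position by brightfield stereomicroscopy, relative to DMSO.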
# [7] = CCTE_Padilla_ZF_Score.Living: CCTE's 144 Hour Post-fertilization zebrafish Assay Score for Viability, Padilla Lab (AID 2284410);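 note: larval death at 6 dpf judged by absent heartbeat or coagulation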
# Summary of the method: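 Mortality at 6 dpf, judged as absent heartbeat or coagulation by two blinded observers, after sealed static exposure beginning at 6–8 hpf at 26C. Larvae were rinsed free of chemical at 5 dpf, and activity was fitted relative to DMSO.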
smiles,measurement,setting,value
O=C(O)COc1cc(Cl)c(Cl)cc1Cl,AC50,SERPINA7 (gene 6906),45.6 µM (active)
CCCCCCCCCCBr,outcome,[1],inactive
CCCCCCCCCCCCOS(=O)(=O)O,AC50,SERPINA7 (gene 6906),37.2 µM (active) and 56.4 µM (active)
COC(F)(C(F)(F)C(F)(F)F)C(F)(C(F)(F)F)C(F)(F)F (stereo not drawn),outcome,[2],inactive
same,outcome,[3],inactive
same,outcome,[4],inactive
same,outcome,[5],inactive
same,outcome,[6],inactive
same,outcome,[7],inactive
same,outcome,[1],inactive
C=CCOC(F)(C(F)(F)F)C(F)(F)F,outcome,[2],inactive
same,outcome,[3],inactive
same,outcome,[4],inactive
same,outcome,[5],inactive
same,outcome,[6],inactive
same,outcome,[7],inactive
same,outcome,[1],inactive
CCCCCCCCCCCCc1cccc(S(=O)(=O)O)c1,AC50,SERPINA7 (gene 6906),22.2 µM (active)
O=S(=O)(F)C(F)(F)C(F)(F)C(F)(F)C(F)(F)F,outcome,[2],inactive
same,outcome,[3],inactive
same,outcome,[4],inactive
same,outcome,[5],inactive
same,outcome,[6],inactive
same,outcome,[7],inactive
same,outcome,[1],inactive
Cc1ccc2nc3sc(=O)sc3nc2c1,AC50,[1],0.563 µM (active)
OC(Cc1ccccc1Cl)(Cn1cncn1)C1(Cl)CC1 (stereo not drawn),outcome,[1],inactive
Cc1cccc(OP(=O)(Oc2cccc(C)c2)Oc2cccc(C)c2)c1,outcome,[1],inactive
CCOC(=O)C(SP(=S)(OC)OC)c1ccccc1 (stereo not drawn),AC50,[1],8.89 µM (active)
CC(C=O)Cc1ccc2c(c1)OCO2 (stereo not drawn),outcome,[1],inactive
CCOP(=O)(OCC)SCCSCC,outcome,[1],inactive
CCCCCCCCCCCCN(C)C,outcome,[1],inactive
CC(F)(F)CC(F)(F)F,outcome,[2],inactive
same,outcome,[3],inactive
same,outcome,[4],inactive
same,outcome,[5],inactive
same,outcome,[6],inactive
same,outcome,[7],inactive
same,outcome,[1],inactive
O=C1C=CC(=O)c2ccccc21,outcome,[1],inactive
Oc1cc(Cl)c(Cl)cc1Cl,AC50,SERPINA7 (gene 6906),40.8 µM (active)
CCN(CC)C(=O)C(Cl)=C(C)OP(=O)(OC)OC,outcome,[1],inactive
CCCSP(=S)(OCC)Oc1ccc(SC)cc1 (stereo not drawn),AC50,SERPINA7 (gene 6906),1.52 µM (active)
Nc1c(Oc2ccccc2)cc(O)c2c1C(=O)c1ccccc1C2=O,AC50,[1],14 µM (active)
Cc1ccccc1OP(=O)(Oc1ccccc1)Oc1ccccc1,AC50,[1],2.78 µM (active)
O=S(=O)(c1ccc(Cl)cc1)c1cc(Cl)c(Cl)cc1Cl,AC50,[1],27.5 µM (active)
Oc1c(Br)cc(Br)cc1Br,AC50,SERPINA7 (gene 6906),10.3 µM (active)
same,AC50,[1],2.31 µM (active)
